Source: PubChem BioAssay (National Center for Advancing Translational Sciences (NCATS))
A selection: hits, their analogues and other compounds. The true share with any hit is near 10%.
G9a block = inhibitors of human histone lysine methyltransferase G9a | AID 504332 | G9a H3K9 monomethylation, AlphaScreen, 2 h | Potency, µM (highest dose often 102 µM), for the others: at the highest dose activity, negative = inhibition, actives largely listed as inhibitors | 8.8% of 350,000 active | Q96KQ7; also: % is scaled to controls: 0 for no effect and ±100 for the full control effect; nearly all actives have a fitted effect of over 75% in size
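Chemiluminescent proximity detection of H3K9 monomethylation, read after 10 min bead incubation in the dark. Reaction: 20 nM G9a, 500 nM biotin-H3K9 peptide, 20 uM SAM cofactor, 2 h, room temperature, following 15 min enzyme-compound preincubation.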
GLS inh = glutaminase GLS (human) inhibition. O94925. GLS enzymatic activity, qHTS titration. Potency, µM (series often up to 45.5 µM), without a hit: at the top dose activity change, negative = inhibition, hits mostly inhibitors. 0.21% of 410,000 active. AID 624170; also: % is scaled to controls: 0 for no effect and ±100 for the full control effect
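Read-out is an Amplex red fluorescence increase coupled through glutamate oxidase and HRP, measured before and after 30 min room-temperature incubation. hKGA is in 45 mM KH2PO4 (pH 8.2) with 0.02% Tween-20; glutamine added as 1mM solution.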
BAZ2B block = inhibitors of human BAZ2B bromodomain; 4.4% of 360,000 active; AlphaScreen BAZ2B-H3K14Ac peptide displacement; AID 504333; Potency, µM (series often up to 114 µM), inactives show top-dose activity change, negative = inhibition, most hits filed as inhibitors; also: % is scaled to controls: 0 for no effect and ±100 for the full control effect; nearly all actives have a fitted effect of over 60% in size
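In this displacement format the biotinylated H3(5-23) peptide acetylated at Lys14 serves as ligand at 50 nM, with BAZ2B at 50 nM in PBS pH 7.4 containing 0.01% Tween-20. Donor and acceptor beads are 10 ug/mL final.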
HP1b binding inh = inhibitors of HP1-beta chromodomain binding to methylated histone tails. P83916. AlphaScreen HP1-beta / biotin-H3K9me3 peptide binding. Potency, µM (series often up to 114 µM), inactives show top-dose activity change, negative = inhibition, hits mostly inhibitors. 0.56% of 390,000 active. AID 540317; also: nearly all actives have a fitted effect of over 70% in size
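Compound inhibition of the preformed complex between 50 nM HP1-beta and 50 nM biotinylated H3K9me3 peptide was read by AlphaScreen. Buffer was PBS pH 7.4 with 0.01% Tween-20. Incubations ran 30 min at room temperature, with 10 ug/mL donor/acceptor beads.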
JMJD2A Tudor inh = blocks the human JMJD2A Tudor domain; O75164; AlphaScreen JMJD2A-Tudor / H3K4me3 peptide binding; Potency, µM (doses to about 114 µM), for inactives: at the highest dose activity change, negative = inhibition, usual class: inhibitors; 4.4% of 390,000 active; AID 504339; also: % is scaled to controls: 0 for no effect and ±100 for the full control effect; nearly all actives have a fitted effect of over 50% in size
* marks the source's active call; other numbers are inactive results; ? = inconclusive; . = not tested or not shown; [ ] = remark or other dose. Calls follow the shape of the dose curve; as a rule, active = well fitted curve in the direction sought with a large enough effect; inconclusive = small, poorly fitted or top-dose-only effect, or another doubt; inactive = no such curve, though single readings can be large; an effect the other way counts as inactive or inconclusive. Potency is read from the fitted curve at half-maximal effect.

SMILES | G9a block | GLS inh | BAZ2B block | HP1b binding inh | JMJD2A Tudor inh
COc1ccc2[nH]cc(CCNc3ncncc3-c3ccccc3OC)c2c1 | 1%[0.501 µM] | . | . | . | .
Cc1c(C(=O)N(Cc2ccc(N(C)C)cc2)C2CCS(=O)(=O)C2)oc2ccccc12 (stereo unspecified) | 13µM* | -2% | 28µM* | ? | 14µM*
Cc1ccc2c(C)c(C(=O)N(Cc3ccc(N(C)C)cc3)Cc3ccco3)oc2c1C | 11µM* | -6% | 10µM* | -25% | 18µM*
COc1ccc(Cl)cc1NS(=O)(=O)c1cc(-c2cc(C)no2)ccc1C | -2%[59 µM] | 1% | 1% | 54% | -4%
CN1Cc2c(N)cccc2[C@H](c2ccccc2)C1 | 13%[21.5 µM] | . | . | . | .
CCn1c(N)c(C(=O)NCc2ccco2)sc1=S | 10µM* | 8% | ? | ? | ?
CCc1ccc2oc(=O)cc(CN3CCN(CCO)CC3)c2c1 | -18% | 1% | 0% | 27% | -16%[57.1 µM]
COc1ccc(/C=C2\Sc3ccc(C(=O)N4CCCC4)cc3N(C)C2=O)cc1OC | 45µM* | -11% | -31% | 25% | -12%
Cc1ccccc1C(=O)NN1C(=O)CSC1=S | -22%[59 µM] | -22% | -2% | 25% | -14%
CSc1nc(SCC(N)=O)c2c3c(sc2n1)CN(C)CC3 | 4%[59 µM] | -7% | -2% | 10% | -9%
Cc1ccc(NC2c3ncccc3C(=O)N2Cc2ccco2)c(C)c1 (stereo unspecified) | 45µM* | -3% | -33% | 16% | ?
COc1ccccc1C1NC(c2ccc3c(c2)OCO3)=CC(c2cc(Cl)ccc2O)N1 (stereo unspecified) | . | . | . | 11%[57 µM] | -21%[57.1 µM]
Clc1ccccc1-c1nn2c(-c3ccccn3)nnc2s1 | ? | -3% | 79µM* | ? | ?
CCOC(=O)c1[nH]c2ccccc2c1NC(=O)c1ccccc1OC | ? | 12% | 79µM* | 5% | -29%
O=C(COc1ccccc1F)N1CCN(S(=O)(=O)/C=C/c2ccccc2)CC1 | 45µM* | 3% | 6% | 28% | -12%
COc1cccc(-n2c(=O)[nH]cc(C(=O)Nc3ccc(NC(C)=O)cc3)c2=O)c1 | 45µM* | -1% | -7% | 42% | -23%
CC(=O)c1cc(C#N)c(NCCCN(C)C)nc1C | 3% | 0% | 8% | -6% | -5%
Cc1c2cnn(-c3ccccc3)c(=O)c2c(C)n1CC(=O)NCc1ccccc1Br | 5%[59 µM] | -4% | 0% | 31% | 5%
Cn1c(N)c(C#N)c2c(c1=S)CSC(C)(C)C2 | 25µM* | 24% | -10% | 5% | 79µM*
COc1ccc(C(=O)NCCSc2c[nH]c3ccccc23)cc1OC | -39%[59 µM] | -6% | -29% | 21% | -22%
OC(COc1cccc2ccccc12)CN1CCOCC1 (stereo unspecified) | . | 1% | . | 21% | -8%
Cc1ccccc1NC(=S)N(CCCN1CCOCC1)Cc1ccccn1 | -10%[59 µM] | 6% | -3% | -6% | 3.5µM*
CCCCNc1nc(CC(C)=O)ns1 | -19% | -12% | 3% | 28% | -14%
CCCc1cc(C(N)=O)c(NC(=O)C2CCCO2)s1 (stereo unspecified) | ? | -10% | 6% | -34% | ?
CCc1ccc2nc(N(CCN(C)C)C(=O)c3ccc4ncsc4c3)sc2c1 | 10µM* | 9% | ? | ? | 50µM*
SMILES | G9a block | GLS inh | BAZ2B block | HP1b binding inh | JMJD2A Tudor inh
Clc1ccc(C2=NCCN2)cc1 | 5%[59 µM] | 2% | ? | 32% | -9%
O=C(c1ccco1)N1CCN(C(=O)c2cnn3c2NC(c2cccs2)CC3C(F)(F)F)CC1 (stereo unspecified) | 16%[59 µM] | 24% | -5% | 17% | -8%
NCCCCCc1nnc(SCc2ccc(Cl)cc2Cl)o1 | . | . | 1% | 34% | -15%
O=C(COc1ncnc2ccccc12)N1CCN(c2ccccc2)CC1 | 50µM* | 4% | -17% | 7% | -18%
CCCc1cc(=O)oc2cc(OCC(=O)NCCCN3CCOCC3)ccc12 | . | -13% | -2% | 20% | -9%
CCOCCn1c(SCCCc2ccccc2)nc2c1c(=O)[nH]c(=O)n2C | 9%[59 µM] | 1% | -2% | -21% | ?
Cc1ccc(C2NC(=O)c3n[nH]c(-c4cccs4)c32)cc1 (stereo unspecified) | 6%[59 µM] | 0% | . | 13% | -13%
O=C(CN1CCc2ccccc21)NC(=O)NCc1ccccc1 | 32µM* | 0% | . | -11% | -9%[11.4 µM]
Cc1ccc(-c2nc(C#N)c(NCc3cccc4c3OCO4)o2)cc1 | 10µM* | 5% | ? | ? | ?
COc1cc(OC)cc(-c2c(-c3cccs3)c3cc(-c4ccc5c(c4)OCO5)ccc3n2C)c1 | 4%[0.501 µM] | -8% | -3% | 35% | -22%
CCOc1ccc(NC(=O)Cn2c(=O)oc3cc(Cl)ccc32)cc1 | -11% | -5% | 12% | 42% | -5%
Cc1ccc(NC(=O)CN(C)C(=O)CSc2nncn2C)cc1 | -23%[59 µM] | 2% | 0% | 13% | -14%
Cc1ccc2c(c1)c1c3n2CCN(C(=O)CCl)C3CCC1 (stereo unspecified) | ? | 9% | 56µM* | -7% | ?
CCCCN(CCCNC(=O)C1CCN(S(=O)(=O)N2CCOCC2)CC1)c1ccccc1 | 40µM* | 34% | -34% | -9% | ?
CCN(CC(=O)Nc1ccc(NC(C)=O)cc1)C(=O)c1ccccc1SCc1c(C)noc1C | 40µM* | 3% | 56µM* | 2% | -32%
Cc1ccc(C(=O)c2cn(Cc3ccccc3)c3cc4c(cc3c2=O)OCCO4)cc1 | -44%[59 µM] | 0% | -2% | 46% | -33%
N#Cc1cc([N+](=O)[O-])c2sc(C(N)=O)[n+]([O-])c2c1 | 28µM* | . | . | . | .
CCOC(=O)c1noc2nc(C)n(Cc3ccc([N+](=O)[O-])cc3)c(=O)c12 | -4%[59 µM] | 1% | -14% | -3%[57 µM] | 20µM*
COc1ccc(-c2ccc(NC(=O)c3ccc(Br)o3)cc2)nn1 | 45µM* | 3% | -27% | -5% | -35%
Cc1ccc(CCC(=O)NCc2ccccc2)o1 | 79µM* | -6% | -5% | 32% | -21%
CCOc1ccc(C(=O)CN2CCN(S(=O)(=O)c3ccc(OC)cc3)CC2)cc1 | 13µM* | -3% | -1% | 50% | -32%
O=C(CCC(=O)N1CCOCC1)Nc1nnc(C2CCCCC2)s1 | ? | 1% | 6% | 15% | -14%
Cc1cc(C)cc(C(=O)NC(CC(N)=O)c2ccc(N3CCN(c4ccccn4)CC3)c([N+](=O)[O-])c2)c1 (stereo unspecified) | 79µM* | -7% | -2% | 49% | -12%
